Experimental data published in article PMC4336329 (PLoS ONE, 2015).
About 2,200 (0.71%) of roughly 310,000 compounds showed an effect of 50% or more. Effects have a minus sign here. Many of the other results were omitted from the sample, so strong results are more common in it than they were.

What follows are compounds tested against human ether-à-go-go-related gene (hERG) potassium channel (human, UniProt Q12809) (assay: primary screen, population patch clamp on CHO cells stably expressing hERG; higher = less effect of the substance).
Sequence of human ether-à-go-go-related gene (hERG) potassium channel (Q12809 whole entry, looked up): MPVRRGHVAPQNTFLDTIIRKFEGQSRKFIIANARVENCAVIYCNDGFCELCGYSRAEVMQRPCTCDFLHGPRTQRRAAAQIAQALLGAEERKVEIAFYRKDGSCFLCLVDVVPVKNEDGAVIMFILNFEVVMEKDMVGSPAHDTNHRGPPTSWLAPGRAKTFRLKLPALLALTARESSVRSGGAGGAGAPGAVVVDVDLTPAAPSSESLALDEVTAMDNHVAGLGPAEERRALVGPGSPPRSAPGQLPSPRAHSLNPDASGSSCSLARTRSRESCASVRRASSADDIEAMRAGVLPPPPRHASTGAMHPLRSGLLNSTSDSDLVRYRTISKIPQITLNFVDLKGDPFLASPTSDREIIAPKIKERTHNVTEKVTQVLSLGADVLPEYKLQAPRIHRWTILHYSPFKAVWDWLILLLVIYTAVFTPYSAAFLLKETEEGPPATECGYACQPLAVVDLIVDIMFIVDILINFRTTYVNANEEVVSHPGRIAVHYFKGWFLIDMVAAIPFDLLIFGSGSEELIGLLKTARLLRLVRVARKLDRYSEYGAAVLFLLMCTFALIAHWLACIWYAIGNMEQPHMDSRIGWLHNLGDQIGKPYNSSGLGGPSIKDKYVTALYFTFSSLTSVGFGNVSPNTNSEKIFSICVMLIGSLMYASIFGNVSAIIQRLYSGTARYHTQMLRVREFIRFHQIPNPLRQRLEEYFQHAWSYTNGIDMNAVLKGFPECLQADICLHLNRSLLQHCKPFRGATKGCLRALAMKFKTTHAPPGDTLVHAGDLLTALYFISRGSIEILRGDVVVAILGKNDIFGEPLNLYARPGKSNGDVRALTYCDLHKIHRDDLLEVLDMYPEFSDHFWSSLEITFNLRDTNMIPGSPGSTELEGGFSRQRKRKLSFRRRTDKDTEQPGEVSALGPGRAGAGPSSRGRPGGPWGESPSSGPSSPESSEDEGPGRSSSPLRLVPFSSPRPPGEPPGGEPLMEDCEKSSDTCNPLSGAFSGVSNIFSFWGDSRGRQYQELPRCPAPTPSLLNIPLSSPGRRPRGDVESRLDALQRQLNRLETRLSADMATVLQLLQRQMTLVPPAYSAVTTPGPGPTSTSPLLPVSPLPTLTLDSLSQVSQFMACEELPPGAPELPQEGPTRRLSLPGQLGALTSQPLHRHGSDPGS

Structure (SMILES)	hERG current change (%, negative = inhibition) at 1uM [%]
CCCCCCn1c(=O)[nH]c2c(c1=O)CCC2	11.6
CC(C)CNC(=O)C1CCN(c2ccc(S(=O)(=O)N3CCOCC3)cc2[N+](=O)[O-])CC1	-9.02
c1ccc2c(NC3CCCC3)nnc(NC3CCCC3)c2c1	-70.4
COc1ccc(NC(=O)CN2CCN(CC(=O)Nc3ccc(F)cc3)CC2)cc1Cl	-88.6
CCOC(=O)C1(CCOc2ccccc2)CCN(Cc2ccc(OC)c(O)c2)CC1	-88.3
Cc1ccc(S(=O)(=O)N/N=C/c2cc(Br)c(C)o2)cc1	8.23
O=C1C2C3C=CC(C3)C2C(=O)N1CCN1CCN(S(=O)(=O)/C=C/c2ccccc2)CC1 (stereo not drawn)	11
COc1ccccc1N1CCN(CCCNC(=O)Nc2ccccc2)CC1	-28.8
CCSCc1nnc(SCC(=O)c2ccc(OC)cc2)n1C	2.03
CC(C)CCN1CCN(Cc2cccn2-c2nccs2)CC1CCO (stereo not drawn)	-17.6
C=CCc1ccc(OCC(O)CN2CCC(Cc3ccccc3)CC2)c(OC)c1.Cl (stereo not drawn)	-75
Cc1cccc(-n2c(SCC(=O)Nc3nonc3C)nnc2-c2ccoc2C)c1	-81.9
CN(C)C(=O)Oc1ccc(OC(=O)c2ccccc2)cc1	10.4
Cc1oc(-c2ccoc2)nc1CN(CC1CCC(=O)N1)C(C)C (stereo not drawn)	11.6
CCCCn1c2c(c(=N)c3ccccc31)CCC2.I	-16.6
COC(=O)[C@H](CCSC)NC(=O)Nc1cc(C)ccc1C	11.7
O=C1CCCCCCC1Sc1ccccc1[N+](=O)[O-] (stereo not drawn)	3.82
CN1CCN(C(=O)/C(C#N)=C/c2ccc(F)cc2)CC1.Cl	1.43
COc1ccc(CN2C=C3C(=O)C(C)(OC(=O)C4CCCC4)C(=O)C=C3C=C2c2ccsc2)cc1 (stereo not drawn)	-2.57
Fc1cccc(CSc2ccc3nnc(-c4ccccn4)n3n2)c1	-50.2
CCN1CCN(C(=O)/C(=C/c2cccs2)NC(=O)c2ccc(C)c(C)c2)CC1	-83.5
CCS(=O)(=O)NCc1cn2c(C)csc2n1	0.136

Structure (SMILES)	hERG current change (%, negative = inhibition) at 1uM [%]
CCN(CC)CCOC(=O)c1cc2cc(COC)ccc2o1.CI	9.98
CC1CN(C(=O)Nc2ccc(F)cc2F)CC(C)O1 (stereo not drawn)	-1.61
CC1(C)C2CC=C(/C=N/NC(=O)C(N)=O)C1C2 (stereo not drawn)	10.3
CCCn1c2ccccc2c2cnn(CC(=O)N3CCN(C4CCCCC4)CC3)c(=O)c21	-68.5
CC(=O)c1ccccc1NS(C)(=O)=O	9.61
COc1ccc2c(c1)C(NC(C)=O)C(=O)N2CCc1ccccc1 (stereo not drawn)	3.02
COC(=O)c1[nH]c2ccc(Br)cc2c1NC(=O)CN1CCCc2ccccc21	8.7
COc1ccc(CNC(=O)C2CSC(c3ccc(OC)cc3)N2C(C)=O)cc1 (stereo not drawn)	5.4
COc1ccccc1Nc1nc(N)nc(CN2CCCCCC2)n1	-32.2
COCCCNC(=O)CCn1c(=O)c2ccccc2n(CC(=O)Nc2cc(Cl)ccc2C)c1=O	2.79
CCOC(=O)/C(C#N)=C\c1c(C)cc(C)c(COC(C)=O)c1C	15.6
O=C(Nc1ccc(S(=O)(=O)NC2CCCCC2)cc1)c1ccc(Br)o1	1.61
O=C(CN(Cc1ccccc1)S(=O)(=O)c1ccc(F)cc1)NCc1cccnc1	-31.9
COc1cc(NC(=O)c2cc([N+](=O)[O-])ccc2NC(=O)CNC2CCCCC2C)cc(OC)c1 (stereo not drawn)	17.4
Cc1c(CCOC(=O)CC23CC4CC(CC(C)(C4)C2)C3)sc[n+]1CC(=O)c1ccccc1.[Br-]	-5.09
CCc1ccc(OCC(=O)O/N=C(\N)c2cccnc2)cc1	0.0916
CCOc1ccc(Br)cc1C1C(C(=O)OC)=C(N)Oc2cc(N(C)C)ccc21 (stereo not drawn)	16.6
O=[N+]([O-])c1ccc2oc(C3CCCCC3)nc2c1	14.4
COc1ccc(/C=N/Nc2ccccc2C(=O)O)cc1Cn1cc([N+](=O)[O-])cn1	6.26
CC(=O)N1CCCc2cc(S(=O)(=O)NC(C(=O)NC(C)c3ccccc3)C(C)C)ccc21 (stereo not drawn)	1.38
CC(=O)NC(C(=O)N1CCC(c2nc3ccccc3s2)CC1)C(C)C (stereo not drawn)	8.96
CCOc1ccc(C(=S)N2CCOCC2)cc1	5.79

Structure (SMILES)	hERG current change (%, negative = inhibition) at 1uM [%]
CCOC(=O)C1(Cc2cccc(OC)c2)CCN(Cc2cccc(O)c2)CC1	-9.46
CN1/C(=C/C=N/n2cnnc2)C(C)(C)c2ccccc21	7.04
CCOc1ccc(CN2CCN(CCCc3ccccc3)C(CCO)C2)cc1 (stereo not drawn)	-75.8
CC(OC(=O)c1ccco1)C(=O)Nc1ccc(Cl)cn1 (stereo not drawn)	5.93
c1ccc(NC2=NCCCCS2)cc1	-9.85
CC1(C)Cc2c(cnn2-c2cccc(F)c2)C(NC(=O)c2ccc(=O)[nH]n2)C1 (stereo not drawn)	-61.7
O=C(CN1C(=O)c2cccc3cccc(c23)C1=O)NCCCO	9.32
O=S(=O)(NC1CCCCCCC1)c1ccc(F)cc1	12.2
Nc1ccc(O)cc1	10.2
CC1(c2nnc(Cc3ccccc3)o2)CC(c2ccccc2[N+](=O)[O-])=NO1 (stereo not drawn)	0.886
CCCCCCCC(=O)NNC(=O)c1c(O)c2ccccc2[nH]c1=O	9.8
COc1ccc(Nc2nc(N)nc(CN3CCC(Cc4ccccc4)CC3)n2)cc1	-81
Cl.OC(COc1ccc(Cl)cc1)CN1CCN(c2ccccc2)CC1 (stereo not drawn)	0.0675
CCOc1ccccc1NC(=O)C(NCC1CCCCC1)c1ccccc1 (stereo not drawn)	8.03
O=C(O)C(=O)O.c1ccc(-c2ccccc2OCCCN2CCCCCC2)cc1	-52.7
O=C(CN1C(=O)/C(=C2\SC(=S)N(CCS(=O)(=O)O)C2=O)c2ccccc21)Nc1cccc(Br)c1	-52.8
O=c1[nH]c(=O)c2nc3ccccc3nc2[nH]1	2.78
O=C1CC2(CCN(C(=O)c3c(F)cccc3F)CC2)Oc2ccccc21	-3.63
COc1ccc(C(=O)N=C2SC3CS(=O)(=O)CC3N2Cc2ccc(OC)c(OC)c2)cc1 (stereo not drawn)	10.7
Cc1ccc(S(=O)(=O)CCC(=O)N2CCN(c3ccc([N+](=O)[O-])cc3)CC2)cc1	-49.9
O=C1OC(N2C(=O)CC[C@H]2C(=O)Nc2ccc(F)c(F)c2)c2ccccc21 (stereo partly drawn)	8.61
COCCCNC(=S)NC1CC2CCCC(C1)N2Cc1cccs1 (stereo not drawn)	1.43

Structure (SMILES)	hERG current change (%, negative = inhibition) at 1uM [%]
CC(NC(=O)CSCc1ccc(Br)cc1)c1ccccc1 (stereo not drawn)	9.08
COc1ccc(C(=O)CN2C3=NCCCN3c3ccccc32)cc1OC	-6.85
CCCCn1c(CCCNC(=O)CC)nc2ccccc21	-3.85
COc1cccc(C(=O)C2CCCN(Cc3ccccn3)C2)c1 (stereo not drawn)	-0.481
CCN(CC1CCCN(CCc2cccc(F)c2)C1)C(=O)c1cc(C)oc1C (stereo not drawn)	-2.34
O=C(NCCCn1ccnc1)/C(=C\c1ccc(Br)cc1)NC(=O)c1ccccc1	-82.1
O=C(CSc1nnc(-c2cccnc2)n1-c1ccccc1)NCc1ccc2c(c1)OCO2	-47.9
CCN(C(=O)c1cccs1)c1nc(-c2ccc(OC)cc2)cs1	13.4
CCc1cc2c(NCCN3CCCCC3)ncnc2s1.Cl	-55.9
CCN(CC)CCN(C(=O)c1ccc([N+](=O)[O-])cc1)c1nc2c(OC)cccc2s1.Cl	-53.4
CSCCC(=O)N1CCC(n2nccc2NC(=O)CCc2ccccc2)CC1	5.02
CCOc1ccc(NC(=O)C(=O)NCCN2CCN(S(=O)(=O)c3ccc(C)cc3)CC2)cc1	11.6
OCC1(Cc2ccccc2)CCN(Cc2ccc(C(F)(F)F)cc2)CC1	-6.85
O=C(c1nn(Cc2ccccc2)c(=O)c2ccccc12)N1CCN(C/C=C/c2ccccc2)CC1	-38.3
COc1ccc(S(=O)(=O)N(C)CC(=O)Nc2ccccc2SC)cc1Cl	11.6
Cc1ccc(-c2nnc3n2N=C(c2ccc(Br)cc2)CS3)cc1	4.56
CCN1CCN(c2cc(C)c3cc(NC(=S)N(C)Cc4ccccc4)ccc3n2)CC1	-56.7
CCOc1ccccc1C(=O)NC(C)c1ccc(-n2ccnc2)cc1 (stereo not drawn)	-34.8
CC(C(=O)N1CCN(c2ccccc2)CC1)N1C(=O)C2CC=CCC2C1=O (stereo not drawn)	10.3
CCCCc1ccc(NC(=O)C(=O)NCCN2CCN(C(=O)c3ccc([N+](=O)[O-])cc3)CC2)cc1	0.387
COc1ccc(C2c3ccc(O)cc3Oc3ncn4nc(-c5ccccn5)nc4c32)cc1OC (stereo not drawn)	-50.1
